# In PubChem BioAssay (NCATS):
# Results filed as inconclusive are left out. Where a call stands in place of a potency, no number is given. Values without a mark were called inactive. The source made the active and inactive calls. Calls come from the whole dose curve; as a rule, active = well fitted inhibition curve with a large enough effect; inconclusive = small, poorly fitted or top-dose-only effect; inactive = no such curve, though single readings can be large or run the other way.
# Tests used:
# [1] = system: Zika virus NS2B-NS3 protease (unlinked complex); assay: Primary screen GU Rhodamine qHTS for Zika virus inhibitors: Unlinked NS2B-NS3 protease assay (AID 1347159); note: nearly all actives have a fitted effect of over 60% in size
# Method in brief: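 Noncovalent NS2B hydrophilic domain–NS3 protease domain complex (25 nM) preincubated 15 min at room temperature with compounds (up to 114 microM) in 10 mM Tris-HCl pH 8.0, 0.01% Tween 20; 1.5 microM Rhodamine110 substrate added, fluorescence change over 15 min fitted to Hill equation.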
# [2] = system: Zika virus NS2B-NS3 protease (linked construct); assay: Primary screen NINDS Rhodamine qHTS for Zika virus inhibitors (AID 1347160); note: nearly all actives have a fitted effect of over 55% in size
# Method in brief: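 Purified linked NS2B-NS3 protease (NS2B hydrophilic domain joined to NS3 protease by flexible linker), 25 nM in 10 mM Tris-HCl pH 8.0, 0.01% Tween 20. Compounds titrated, 15 min preincubation at room temperature; 1.5 microM Rhodamine110 substrate, FITC fluorescence change over 15 min.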
# [3] = Confirmatory screen NINDS Rhodamine qHTS for Zika virus inhibitors (AID 1347161);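 note: purified Zika NS2B-NS3 protease with linked NS2B cofactor domain and Rhodamine110 peptide substrate; series mostly up to about 110 µM; nearly all actives have a fitted effect of over 60% in size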
# Method in brief: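 Rhodamine110-peptide cleavage (1.5 µM substrate) by 25 nM linked NS2B-NS3 enzyme at pH 8.0 (Tris, Tween 20), after 15 min RT preincubation with compounds; 15-min fluorescence change normalized to controls and Hill-fitted.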
# [4] = system: Zika virus NS2B-NS3 protease (linked); assay: 384 well plate NINDS AMC confirmatory qHTS for Zika virus inhibitors (AID 1347163); settings: Recombinant NS2B-NS3 protease, Ac-VKTGKR-AMC fluorescence; note: potency is the fitted concentration of half-maximal effect; nearly all actives have a fitted effect of over 50% in size
# Method in brief: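 Linked protease 5/30/60 nM final; cpds up to 1 mM final, ~15 min preinc. Substrate Ac-VKTGKR-AMC 30 microM final. RT, dark, 25 min; FI ex 355/em 460; normalized to no-enzyme/no-inhibitor ctrls.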
compound,measurement,setting,value
O=C(N1CCOCC1)N1CCN(c2ccc(Cl)cc2)CC1,Potency,[1],inactive
same,Potency,[2],inactive
CN1C(=O)c2ccccc2NC(=O)C1Cc1ccccc1 (stereo unspecified),Potency,[1],inactive
same,Potency,[2],inactive
CCCN1CCO[C@H]2c3cc(O)ccc3OC[C@@H]21,Potency,[1],inactive
same,Potency,[2],inactive
CC(=O)OC1CC(O)C2(C)C(CC(OC(C)=O)C3(C)C2CCC2(C)C(c4ccoc4)C(=O)C4OC423)C1(C)C (stereo unspecified),Potency,[1],inactive
same,Potency,[2],inactive
C=C1[C@@H]2CC[C@@]3(C)[C@H](c4ccoc4)OC(=O)C[C@]13O[C@H]1CC(=O)C(C)(C)[C@H](C(OC(C)=O)C(=O)OC)[C@]12C (stereo partly specified),Potency,[1],inactive
same,Potency,[2],inactive
CC1C/C=C/C(O)C(O)CC/C=C/c2cc(O)cc(O)c2C(=O)O1 (stereo unspecified),Potency,[1],inactive
same,Potency,[2],inactive
COC1CC(=O)C23C(=O)NC(CC(C)C)C2C(C)=C(C)C(OO)C3/C=C(\C)CCC(O)C1O (stereo unspecified),Potency,[1],inactive
same,Potency,[2],inactive
COc1cc(CCNCc2ccccc2O)c(OC)cc1C#N,Potency,[1],inactive
same,Potency,[2],inactive
C[C@H]1C(=O)O[C@H]2[C@H](O)[C@]34C5OC(=O)[C@]3(O[C@@H]3OC(=O)[C@H](O)C34[C@H](C(C)(C)C)[C@H]5O)C12O (stereo partly specified),Potency,[1],inactive
same,Potency,[2],inactive
CC(C)C1(OO)C=C2C(=O)CC3C(C)(C(=O)O)CCCC3(C)C2CC1 (stereo unspecified),Potency,[2],inactive
CCC(C)(OC(C)=O)C(=O)O[C@H]1[C@H](OC(C)=O)C[C@@H]2[C@@](C)([C@@H]3C[C@H]4C=CO[C@H]4O3)[C@H](C)C[C@H](OC(C)=O)[C@@]2(COC(C)=O)[C@@]12CO2 (stereo partly specified),Potency,[1],inactive
same,Potency,[2],inactive
COC1C(O)C(C)OC(OC2C(CO)O[C@@H](O[C@@H]3CC4CCC5C(CC[C@]6(C)[C@@H](C7=CC(=O)OC7)CC[C@]56O)[C@@]4(C)[C@H](O)C3)C(O)C2O)C1O (stereo partly specified),Potency,[1],inactive
same,Potency,[2],inactive
C[C@@]12C[C@@H](c3ccoc3)OC(=O)C1CC[C@]1(C)[C@H]2[C@H]2C=C[C@]1(O)C(=O)O2 (stereo partly specified),Potency,[1],inactive
same,Potency,[2],inactive
CO[C@@H]1[C@H](O)[C@@H](O[C@@H]2C[C@H]3CC[C@@H]4C(CC[C@]5(C)[C@@H](C6=CC(=O)OC6)CC[C@]45O)[C@@]3(C)[C@H](O)C2)O[C@H](C)[C@@H]1O[C@@H]1O[C@H](CO)[C@@H](O)[C@H](O)[C@H]1O (stereo partly specified),Potency,[1],inactive
same,Potency,[2],inactive
N#CC(OC1OC(COC2OC(CO)C(O)C(O)C2O)C(O)C(O)C1O)c1ccccc1 (stereo unspecified),Potency,[1],inactive
same,Potency,[2],inactive
CN(C)CCc1c[nH]c2ccc(CN3CCN(C)S3(=O)=O)cc12,Potency,[1],inactive
same,Potency,[2],inactive
COC1=CC(=O)O[C@@H](/C=C/c2ccccc2)C1,Potency,[1],inactive
same,Potency,[2],inactive
C[C@]12CC[C@H]3[C@@H]([C@H](O)CC4=CC(=O)CC[C@@]43C)[C@@H]1CC[C@@H]2O,Potency,[1],inactive
same,Potency,[2],inactive
C/C=C(\C)C(=O)O[C@H]1[C@H](OC(C)=O)[C@]2(CO)[C@H](O)[C@H](O)[C@]3(C)C(=CCC4[C@@]5(C)CC[C@H](O[C@@H]6O[C@H](C(=O)O)[C@@H](O)[C@H](O[C@@H]7OC[C@H](O)[C@H](O[C@@H]8OC[C@H](O)[C@H](O)[C@H]8O)[C@H]7O)[C@H]6O[C@@H]6O[C@H](CO)[C@@H](O)[C@H](O)[C@H]6O)C(C)(C)C5CC[C@]43C)[C@@H]2CC1(C)C (stereo partly specified),"activity change, negative = inhibition",[1],-9.49% [at 19.1 µM]
same,"activity change, negative = inhibition",[2],4.93% [at 10.7 µM]
Clc1ccc(N2C[C@H]3CC[C@@H](C2)N3)nn1,Potency,[1],inactive
same,Potency,[2],inactive
C[C@@](O)(COc1ccc(C#N)cc1)C(=O)Nc1ccc(C#N)c(C(F)(F)F)c1,Potency,[1],inactive
same,Potency,[2],inactive
CC[C@H]1CN2CC[C@H]1C[C@@H]2[C@@H](O)c1ccnc2ccc(OC)cc12,Potency,[1],inactive
same,Potency,[2],inactive
Clc1ccc(OCC2=NCCN2)cc1Cl,Potency,[1],inactive
same,Potency,[2],inactive
COC1CC(OC2CCC3(C)C(CCC4C3CCC3(C)C(C5=CC(=O)OC5)C(OC(C)=O)CC43O)C2)OC(C)C1OC1OC(CO)C(O)C(O)C1O (stereo unspecified),Potency,[1],inactive
same,Potency,[2],inactive
COC1CC(O[C@H]2CC[C@]3(C=O)C4CC[C@]5(C)[C@@H](C6=CC(=O)OC6)CC[C@]5(O)[C@@H]4CC[C@]3(O)C2)OC(C)C1O[C@@H]1O[C@H](CO)[C@@H](O)[C@H](O)[C@H]1O (stereo partly specified),Potency,[1],inactive
same,Potency,[2],inactive
COc1ccccc1CN[C@H]1C2CCN(CC2)[C@H]1C(c1ccccc1)c1ccccc1,Potency,[1],inactive
same,Potency,[2],inactive
CC(C)=C1CC[C@]23CO[C@H](C2)[C@@](O)(C(=O)O)CCC13 (stereo partly specified),Potency,[2],inactive
CC(=O)OC12C(O)C(C)C3(O)C4C=C(C)C(=O)C4CC(CO)=CC3C1C2(C)C (stereo unspecified),Potency,[1],inactive
same,Potency,[2],inactive
O=C1OC2(c3cc(Br)c(O)cc3Oc3c2cc(Br)c(O)[c]3[Hg])c2ccccc21 (stereo unspecified),Potency,[3],inactive
CN(C)[C@@H]1C(=O)C(C(N)=O)=C(O)[C@@]2(O)C(=O)C3=C(O)c4c(O)ccc(Cl)c4[C@@](C)(O)[C@H]3C[C@@H]12,Potency,[4],562 nM (active)
